Compounds without any hit were thinned out: in the full panel of roughly 83,000, 20% have a hit.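 The test compound was applied at a single concentration to cells in 96-well plates for 48 hours, and percent growth was recorded.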 Values without a mark were called inactive. Active and inactive are the calls of the source. The calls were made as follows: active = growth percent below 10; inactive = the rest.
Tests used:
Assay in all cases: NCI-60 one-dose screen, 48 h (100 = growth as untreated, 0 = no growth, -100 = all killed)
Details in all cases: 10 µM unless noted
SR leukemia = test system: SR leukemia
RPMI-8226 leukemia = test system: RPMI-8226 leukemia
OVCAR-8 ovarian = test system: OVCAR-8 ovarian
OVCAR-5 ovarian = test system: OVCAR-5 ovarian
OVCAR-4 ovarian = test system: OVCAR-4 ovarian
SK-OV-3 ovarian = test system: SK-OV-3 ovarian
IGROV1 ovarian = test system: IGROV1 ovarian
OVCAR-3 ovarian = test system: OVCAR-3 ovarian
HS 578T breast = test system: HS 578T breast
NCI/ADR-RES ovarian = test system: NCI/ADR-RES ovarian
T-47D breast = test system: T-47D breast
BT-549 breast = test system: BT-549 breast
MDA-MB-435 melanoma = test system: MDA-MB-435 melanoma
SW-620 colon = test system: SW-620 colon
MCF7 breast = test system: MCF7 breast
HCT-116 colon = test system: HCT-116 colon
HCC-2998 colon = test system: HCC-2998 colon
KM12 colon = test system: KM12 colon

| SMILES | growth (SR leukemia) | growth (RPMI-8226 leukemia) | growth (OVCAR-8 ovarian) | growth (OVCAR-5 ovarian) | growth (OVCAR-4 ovarian) | growth (SK-OV-3 ovarian) [%] | growth (IGROV1 ovarian) | growth (OVCAR-3 ovarian) | growth (HS 578T breast) | growth (NCI/ADR-RES ovarian) | growth (T-47D breast) | growth (BT-549 breast) | growth (MDA-MB-435 melanoma) | growth (SW-620 colon) | growth (MCF7 breast) | growth (HCT-116 colon) | growth (HCC-2998 colon) | growth (KM12 colon) |
| --- | --- | --- | --- | --- | --- | --- | --- | --- | --- | --- | --- | --- | --- | --- | --- | --- | --- | --- |
| C#Cc1nc(Nc2cc(C)[nH]n2)c2ccccc2n1 | 3.84% (active) | -16.5% (active) | -19.2% (active) | -28.5% (active) | -55.2% (active) | 21.1 | -62.7% (active) | -71% (active) | -1.95% (active) | 9.77% (active) | -36.8% (active) | -34.9% (active) | -75.5% (active) | -25.6% (active) | -25.8% (active) | -12.7% (active) | -91% (active) | -73.1% (active) |
| O=C1Nc2ccc(Br)cc2C12CC(c1ccccc1)=NN2 (stereo unspecified) | 12.5% | 28.3% | 61% | 82% | 67.5% | 48.4 | 52.6% | 24.1% | 47% | 40.8% | 71.6% | 47.8% | -21.1% (active) | 18.6% | 18.3% | 22.9% | 75.2% | 30.6% |
| CC/C(Cc1ccccc1)=C(\c1ccc(OCCN2CCCC2)cc1)c1ccc(OC(C)=O)cc1 | 14.3% | 60.2% | 97.8% | 92.6% | 79% | 107 | 78% | 89.6% | 85.5% | 75.5% | 51.4% | 93.8% | 69.7% | 89.9% | 24.6% | 78.7% | 56.3% | 70.7% |
| CCCCNc1ccc2c3c1cccc3c(=O)n1c3ccccc3nc21 | 15.6% | 80.5% | 106% | 110% | 85.8% | 96.4 | 41.8% | 95.3% | 93.1% | 91.3% | 35.7% | 98.2% | 111% | 86.4% | 10.3% | 86.7% | 74% | 77.7% |
| COc1ccc(-c2cc(/C=C3\C(=O)Nc4ccc(Cl)cc43)[nH]n2)cc1 | 10.6% | 61.6% | 67.5% | 92.5% | 101% | 60 | 17.7% | 31.6% | 68.6% | 34.2% | 47.4% | 55.4% | -27.4% (active) | 26.9% | 17% | 26.8% | 94.3% | 43.8% |
| COCCCN=C(N)c1ccc(NC(=O)c2ccc(C(=O)Nc3ccc(C(N)=NCCCOC)cc3)cc2)cc1 | 72.3% | 63.2% | 106% | 110% | 105% | 115 | 120% | 154% | 151% | 112% | 108% | 78.6% | 88.4% | 106% | 109% | 79.7% | 116% | 132% |
| Oc1ccccc1/C=N/Nc1ccc2ccccc2n1 | 8.32% (active) | 35.2% | 33.2% | 81% | -0.697% (active) | 43 | 28.1% | 8.79% (active) | 79.3% | 22.9% | 21.8% | 66.8% | 65.2% | 34% | -18% (active) | 22.3% | 68.6% | 46.3% |
| CCN(CC)CCCC(C)Nc1ccnc2c(OC)cccc12 (stereo unspecified) | 97.3% | 103% | 106% | 102% | 111% | 117 | 109% | 146% | 127% | 110% | 119% | 118% | 118% | 115% | 101% | 112% | 115% | 113% |
| CC1=C(NCCN2CCCC2)C(=O)c2c(OCc3cccc(Cl)c3)cccc2C1=O | 14.1% | 60.9% | 79.7% | 79.9% | 73.1% | 95.2 | 71.8% | 85% | 72.4% | 78.7% | 59.9% | 14.5% | 61.8% | 85.1% | 57.5% | 43.9% | 84.4% | 81% |
| COc1cccc(NC(=O)c2sc3nc4c(cc3c2N)CN(Cc2ccccc2)CC4)c1 | 28.8% | 72.7% | 47% | 85.3% | 20.5% | 36.9 | 44.2% | 36.4% | 20.8% | 63.2% | 66.1% | 65.5% | 4.27% (active) | 54.4% | 49.5% | 58.1% | 77.3% | 48.2% |
| CC(C)(C)n1cc(-c2ccnc(NCCCNS(=O)(=O)c3cccc4ccccc34)c2)c(-c2cccc(O)c2)n1 | -1.59% (active) | -34.8% (active) | 30.6% | 48.4% | 36.5% | 71.4 | 41.7% | 43.6% | 36.6% | 36.5% | 7.41% (active) | 39.8% | 36.4% | 16.3% | 11.5% | 29.4% | -49.4% (active) | 14.3% |
| C(=N\Nc1ccccn1)/c1ccccn1 | 15.8% | 35.5% | 13.6% | 40.7% | 10.6% | 30.5 | 10.7% | 7.56% (active) | 62.8% | -9.79% (active) | 22.8% | -16.8% (active) | 33.6% | 37.4% | 12.4% | 4.73% (active) | 19.2% | 29.6% |
| CCN(CC)C12CCCCC1(C)C(C#N)(C#N)C(C#N)=C(N)O2 (stereo unspecified) | 92.7% | 125% | 93.4% | 101% | 100% | 110 | 111% | 98.3% | 120% | 101% | 98.8% | 103% | 96.8% | 109% | 105% | 100% | 96.3% | 106% |
| COc1cc(C(=O)/C=C/c2c(C)n([O-])c3ccc(C)cc3[n+]2=O)cc(OC)c1OC | -35.2% (active) | -17.3% (active) | 5.36% (active) | 78.3% | 36.9% | 96 | 73.7% | 13.2% | 52.8% | 81.2% | 17.6% | 76.7% | 60.1% | 0.477% (active) | 29.4% | 15% | 104% | 34.8% |
| Oc1ccccc1N=Cc1c(O)ccc2ccccc12 | 37.5% | 26.5% | 97.8% | 87.3% | 74.8% | 84.6 | 58.9% | 64.2% | 64.9% | 56.8% | 63% | 54.5% | 79.1% | 85.7% | 70.4% | 70.6% | 92.4% | 59.1% |
| c1ccc(-c2nc(N3CCOCC3)c3c4c(sc3n2)CCCCC4)nc1 | 59.6% | 35.5% | 81.2% | 58.3% | 51% | 32.9 | 24% | 74.2% | 65% | 27.3% | 8.3% (active) | 62.8% | 71% | 88.6% | 23.7% | 74.3% | 83% | 64.7% |
| O=C1Nc2ccccc2C12CC(c1ccc(Cl)cc1)=NN2 (stereo unspecified) | 86.2% | 77.8% | 95.2% | 95.8% | 98.6% | 107 | 101% | 116% | 107% | 108% | 91.1% | 98.5% | 98.8% | 106% | 91.4% | 95.3% | 108% | 110% |
